Test results: PubChem BioAssay (NCI)
The panel holds about 83,000 compounds, 20% with a hit somewhere; the sample as a whole holds those more often.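 Single-dose data. Exposure time 48 hours. Values below 10 considered active.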 Active and inactive are the calls of the source.

Legend:
Assay in all cases: NCI-60 one-dose screen, 48 h (100 = growth as untreated, 0 = no growth, -100 = all killed)
Conditions in all cases: 10 µM unless noted
HCT-15 colon = tested on: HCT-15 colon
HT29 colon = tested on: HT29 colon
SNB-75 CNS = tested on: SNB-75 CNS
SNB-19 CNS = tested on: SNB-19 CNS
U251 CNS = tested on: U251 CNS
PC-3 prostate = tested on: PC-3 prostate
SK-MEL-5 melanoma = tested on: SK-MEL-5 melanoma
UACC-62 melanoma = tested on: UACC-62 melanoma
LOX IMVI melanoma = tested on: LOX IMVI melanoma
SK-MEL-28 melanoma = tested on: SK-MEL-28 melanoma

Measured: growth

Nc1n[nH]c2cccc(C#Cc3cccc(C(=O)Nc4cc(C(F)(F)F)cc(C(F)(F)F)c4)c3)c12
inactive: HCT-15 colon 70.4% | HT29 colon 46.4% | SNB-75 CNS 91.5% | SNB-19 CNS 105% | U251 CNS 84% | PC-3 prostate 33% | SK-MEL-5 melanoma 73% | UACC-62 melanoma 50% | LOX IMVI melanoma 41.2% | SK-MEL-28 melanoma 62.1%

COc1ccc(/C=C/C(=O)c2ccc(Nc3ccnc4cc(Cl)ccc34)cc2)cc1
inactive: HCT-15 colon 77.7% | HT29 colon 45% | SNB-75 CNS 102% | SNB-19 CNS 87.1% | U251 CNS 84.9% | PC-3 prostate 75% | SK-MEL-5 melanoma 67.8% | UACC-62 melanoma 92.3% | LOX IMVI melanoma 89.8% | SK-MEL-28 melanoma 118%

COCCn1cc(-c2nc(-c3cc4cccnc4[nH]3)cs2)c2cc(OC)ccc21
inactive: HCT-15 colon 20.3% | HT29 colon 30.9% | SNB-19 CNS 61.6% | U251 CNS 32.8% | PC-3 prostate 10.4% | SK-MEL-5 melanoma 39.1% | UACC-62 melanoma 49.8% | LOX IMVI melanoma 33.2% | SK-MEL-28 melanoma 62.8%
active: SNB-75 CNS 9.81%

CS(=O)(=O)Nc1cncc(-c2ccc3ncnc(Nc4cncc(Cl)c4)c3c2)c1
inactive: HCT-15 colon 92.9% | HT29 colon 80% | SNB-75 CNS 82.4% | SNB-19 CNS 68.2% | U251 CNS 59.2% | PC-3 prostate 84.7% | SK-MEL-5 melanoma 95.4% | UACC-62 melanoma 69.6% | LOX IMVI melanoma 79.7% | SK-MEL-28 melanoma 81.6%

C/C(Cc1ccc(Cl)cc1)=C(\c1ccc(O)cc1)c1ccc(Cl)cc1
inactive: HCT-15 colon 85.3% | HT29 colon 90.9% | SNB-75 CNS 94.7% | SNB-19 CNS 104% | U251 CNS 102% | PC-3 prostate 71.8% | SK-MEL-5 melanoma 100% | UACC-62 melanoma 84.6% | LOX IMVI melanoma 89.9% | SK-MEL-28 melanoma 95.1%

O=CN1N=C(c2cccc(Nc3ccnc4cc(Cl)ccc34)c2)CC1c1ccccc1 (centres undefined)
active: HT29 colon -2% | SNB-75 CNS -9.35%
inactive: HCT-15 colon 19.6% | SNB-19 CNS 40.3% | U251 CNS 16.9% | PC-3 prostate 24.2% | SK-MEL-5 melanoma 17.9% | UACC-62 melanoma 34.7% | LOX IMVI melanoma 20.6% | SK-MEL-28 melanoma 49.5%

C#CCOc1cccc(Nc2ncnc3ccc(NC(=O)C=C)cc23)c1
inactive: HCT-15 colon 42.9% | HT29 colon 30.7% | SNB-75 CNS 26.6% | SNB-19 CNS 48.2% | U251 CNS 45.6% | PC-3 prostate 48.5% | SK-MEL-5 melanoma 65.7% | UACC-62 melanoma 51% | LOX IMVI melanoma 41.1% | SK-MEL-28 melanoma 77.8%

CC(C)c1ccc(C(=O)Nc2nc3ccc(O)c(CN(C)C)c3s2)cc1
inactive: HCT-15 colon 20% | HT29 colon 23.8% | SNB-75 CNS 107% | SNB-19 CNS 97.9% | U251 CNS 69.1% | PC-3 prostate 83% | SK-MEL-5 melanoma 74.4% | UACC-62 melanoma 66% | LOX IMVI melanoma 28.1% | SK-MEL-28 melanoma 96.1%

O=C(Nc1ccc(Oc2cccc(F)c2)c(Cl)c1)c1cccnc1
inactive: HCT-15 colon 29.9% | HT29 colon 12.7% | SNB-19 CNS 42.6% | U251 CNS 32.5% | PC-3 prostate 24.6% | UACC-62 melanoma 31.2% | LOX IMVI melanoma 52.8% | SK-MEL-28 melanoma 54%
active: SNB-75 CNS 7.85% | SK-MEL-5 melanoma -24%

Cc1ccc(NC(=O)c2sc3nc(C)c(Br)c(C)c3c2N)cc1
inactive: HCT-15 colon 93.4% | HT29 colon 87.4% | SNB-75 CNS 20.9% | SNB-19 CNS 66.3% | U251 CNS 50.8% | PC-3 prostate 53.7% | SK-MEL-5 melanoma 73.1% | UACC-62 melanoma 67.2% | LOX IMVI melanoma 62.1% | SK-MEL-28 melanoma 75.4%

CCCNc1nc2ccccc2c2c1S(=O)(=O)c1ccc(Cl)cc1C2=O
active: HCT-15 colon 7.22% | HT29 colon 9.72% | U251 CNS 1.6% | SK-MEL-5 melanoma 2.77% | LOX IMVI melanoma 4.45%
inactive: SNB-75 CNS 15.6% | SNB-19 CNS 24.4% | PC-3 prostate 25.1% | UACC-62 melanoma 10.9% | SK-MEL-28 melanoma 32.8%

O=C(CN1C(=O)NC2NC(=O)NC21)N/N=C/c1ccccc1[N+](=O)[O-] (centres undefined)
inactive: HCT-15 colon 103% | HT29 colon 112% | SNB-75 CNS 83.3% | SNB-19 CNS 96.8% | U251 CNS 107% | PC-3 prostate 101% | SK-MEL-5 melanoma 99.3% | UACC-62 melanoma 90.1% | LOX IMVI melanoma 102% | SK-MEL-28 melanoma 107%

COc1ccc(CN2c3ccccc3Sc3ccccc32)cc1F
active: HT29 colon -4.41%
inactive: HCT-15 colon 15.9% | SNB-75 CNS 45.1% | SNB-19 CNS 34.6% | U251 CNS 20.1% | PC-3 prostate 21.2% | SK-MEL-5 melanoma 22.3% | UACC-62 melanoma 28.5% | LOX IMVI melanoma 39.9% | SK-MEL-28 melanoma 56.8%

Cc1ccc(C[P+](c2ccccc2)(c2ccccc2)c2ccccc2)cc1
active: HT29 colon 2.44% | SNB-75 CNS -3.92% | U251 CNS 7.54% | PC-3 prostate 4.25% | SK-MEL-5 melanoma -66.3% | UACC-62 melanoma 6.79% | SK-MEL-28 melanoma 9.82%
inactive: HCT-15 colon 82.5% | SNB-19 CNS 19.9% | LOX IMVI melanoma 15.4%

CC(=O)c1c(C)nc(SCC(=O)Nc2cccc(O)c2)n1-c1ccc(Cl)cc1
inactive: HCT-15 colon 95% | HT29 colon 102% | SNB-75 CNS 62.8% | SNB-19 CNS 92% | U251 CNS 91.9% | PC-3 prostate 89.6% | SK-MEL-5 melanoma 93.2% | UACC-62 melanoma 75.3% | LOX IMVI melanoma 104% | SK-MEL-28 melanoma 106%

COC(=O)c1c2c(c(C)[n+]([O-])c1C)C(=O)C(NCc1cccc(OC)c1)=CC2=O
active: U251 CNS -1.83% | PC-3 prostate 6.62% | SK-MEL-5 melanoma -54.8% | UACC-62 melanoma -13.3%
inactive: HCT-15 colon 11.9% | HT29 colon 11.4% | SNB-75 CNS 132% | SNB-19 CNS 19.2% | LOX IMVI melanoma 22% | SK-MEL-28 melanoma 86.6%

CN1CCc2nc3sc(C(N)=O)c(N)c3c(-c3cccs3)c2C1
inactive: HCT-15 colon 33% | HT29 colon 42.6% | SNB-75 CNS 25.2% | SNB-19 CNS 37.9% | U251 CNS 27.4% | PC-3 prostate 32.5% | UACC-62 melanoma 19.5%
active: SK-MEL-5 melanoma -58.7% | LOX IMVI melanoma 7.95% | SK-MEL-28 melanoma 5.5%

COC(=O)Nc1nc2ccc(S(=O)c3ccccc3)cc2[nH]1 (centres undefined)
inactive: HCT-15 colon 45.6% | HT29 colon 16.9% | SNB-75 CNS 73.2% | SNB-19 CNS 74.9% | U251 CNS 60.2% | PC-3 prostate 67.4% | SK-MEL-5 melanoma 42.5% | UACC-62 melanoma 52.4% | LOX IMVI melanoma 64.8% | SK-MEL-28 melanoma 72.8%

O=C1NC2(Nc3ccccc31)C(=O)Nc1c(Cl)cc(Cl)cc12 (centres undefined)
inactive: HCT-15 colon 108% | HT29 colon 107% | SNB-75 CNS 80% | SNB-19 CNS 104% | U251 CNS 104% | PC-3 prostate 103% | SK-MEL-5 melanoma 99.9% | UACC-62 melanoma 101% | LOX IMVI melanoma 95.9% | SK-MEL-28 melanoma 118%

COc1cc2cc(NCc3cccc(Cl)c3)nc(C)c2cc1OC
inactive: HCT-15 colon 48.2% | SNB-75 CNS 65.9% | SNB-19 CNS 48.8% | U251 CNS 31.1% | PC-3 prostate 50.1% | SK-MEL-5 melanoma 43.4% | UACC-62 melanoma 14.4% | SK-MEL-28 melanoma 33.3%
active: HT29 colon 3.17% | LOX IMVI melanoma 0.852%

Cc1ccc(/C=C2\COc3ccc(O)cc3C2=O)cc1
inactive: HCT-15 colon 70.8% | HT29 colon 57.7% | SNB-75 CNS 84.6% | SNB-19 CNS 87.5% | U251 CNS 69.9% | PC-3 prostate 86% | SK-MEL-5 melanoma 97.7% | UACC-62 melanoma 86.1% | LOX IMVI melanoma 57% | SK-MEL-28 melanoma 103%

COc1ccc(NC(=O)c2sc3nc(C)c(C(=O)/C=C/c4ccccc4)cc3c2N)cc1
inactive: SNB-75 CNS 12.2% | SNB-19 CNS 10.6% | PC-3 prostate 52.6% | SK-MEL-5 melanoma 74.3% | UACC-62 melanoma 51.8% | SK-MEL-28 melanoma 85.7%
active: HCT-15 colon 0.101% | HT29 colon 0.196% | U251 CNS 1.8% | LOX IMVI melanoma -74.7%

CCNCCNc1cc(-c2ccc(C(F)(F)F)cc2)c(C#N)c2nc3ccccc3n12
active: HCT-15 colon -75.4% | HT29 colon -61.7% | SNB-75 CNS -95.5% | SNB-19 CNS -78.1% | U251 CNS -87.1% | PC-3 prostate -72.6% | SK-MEL-5 melanoma -91.8% | UACC-62 melanoma -74.4% | LOX IMVI melanoma -95.4% | SK-MEL-28 melanoma -86.4%

CC(C)COc1nc2c(c(=O)n(C)c(=O)n2C)n1C
inactive: HCT-15 colon 97% | HT29 colon 99.8% | SNB-75 CNS 82.4% | SNB-19 CNS 99.9% | U251 CNS 101% | PC-3 prostate 102% | SK-MEL-5 melanoma 86.7% | UACC-62 melanoma 93.8% | LOX IMVI melanoma 105% | SK-MEL-28 melanoma 106%

O=C(CN1CCCCC1)Nc1nc(-c2cc3ccccc3oc2=O)cs1
inactive: HCT-15 colon 102% | HT29 colon 100% | SNB-75 CNS 82.4% | SNB-19 CNS 100% | U251 CNS 97.4% | PC-3 prostate 97.8% | SK-MEL-5 melanoma 96% | LOX IMVI melanoma 101% | SK-MEL-28 melanoma 102%

COc1cc2c(cc1OCCCN1CCN(CCCOc3cc4c(cc3OC)C(=O)N3CCC[C@H]3C=N4)CC1)C=CC(C)(C)O2
active: HCT-15 colon -98% | HT29 colon -100% | SNB-75 CNS -98.2% | SNB-19 CNS -94.6% | U251 CNS -98.5% | PC-3 prostate -75.3% | SK-MEL-5 melanoma -100% | UACC-62 melanoma 1.28% | LOX IMVI melanoma -98.6% | SK-MEL-28 melanoma -100%
